Experimental data from PubChem BioAssay AID686979 (National Center for Advancing Translational Sciences (NCATS), 2013).
Out of some 420,000 compounds screened, about 50,000 (12%) were called active. Roughly 26% stayed inconclusive and do not appear here. Shown is part of a subset that was picked to be rich in actives. Where a call stands in place of a potency, no number is given. Unmarked numbers belong to inactive results. Calls come from the whole dose curve; as a rule, active = well fitted inhibition curve with a large enough effect; inconclusive = small, poorly fitted or top-dose-only effect; inactive = flat fitted curve, though single readings scatter.

Experiment: qHTS for Inhibitors of human tyrosyl-DNA phosphodiesterase 1 (TDP1): qHTS in cells in presence of CPT; note: nearly all actives have a fitted effect of over 55% in size
Conditions: chicken DT40 Tdp1-/-;hTDP1 cells + 20 nM CPT, ATP luminescence, 48 h; series mostly up to 46.2 µM
Procedure, shortened: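 Chicken DT40 Tdp1-/- cells complemented with human TDP1, 400 cells/well, exposed to compounds plus 20 nM camptothecin for at least 48 h at 37 C; viability read as ATP content by CellTiter-Glo luminescence.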
Potency is the fitted concentration of half-maximal effect.

Row | Compound | Potency | activity change, negative = growth inhibition
1 | CC(=O)C(C)n1cnc2scc(-c3ccc(C)cc3)c2c1=O (stereo not drawn) | inactive | 
2 | COc1cc(C2CC(=O)Oc3cc(OC)c(OC)c(OC)c32)cc(OC)c1OC (stereo not drawn) | inactive | 
3 | Cc1occc1-c1nnc(SCC(=O)NC2(C#N)CCCC2)n1C | inactive | 
4 | O=S(=O)(NC1CCCCC1N1CCC(O)CC1)c1ccc(Cl)cc1 (stereo not drawn) | inactive | 
5 | CCc1nnc(NC(=O)CSCc2cc(=O)n3cc(C)sc3n2)s1 | inactive | 
6 | Cc1cc(C(=O)N/N=C/c2ccccc2[N+](=O)[O-])c(C)o1 | inactive | 
7 | Cc1cccc(-n2c(SCC(N)=O)nc3c(c2=O)C2(CCCCC2)Cc2ccccc2-3)c1 | inactive | 
8 | Brc1ccc(-c2noc(-c3ccccc3)n2)o1 | inactive | 
9 | CCCc1c(-c2ccccc2F)ncn1Cc1ccccc1OC | 1.3 µM (active) | 
10 | CCCCOCCCNC(=O)C[C@@H]1C[C@@]2(C(=O)OCC)CCCC=C2N(CCC2=CCCCC2)C1=O | 13 µM (active) | 
11 | CCOc1ccc(NC(=O)CN(C)C(=O)c2cccc(S(=O)(=O)N3CCCC3)c2)cc1OCC | inactive | 
12 | O=C(NNC1=NCCC1)c1cccc(S(=O)(=O)N2CCCCC2)c1 | inactive | 
13 | O=C(NOCc1ccccc1)c1cccc([N+](=O)[O-])c1 | inactive | 
14 | COc1ccccc1N1CCN(/N=C\C(Br)=C\c2ccccc2)CC1 | 8.2 µM (active) | 
15 | O=C(COC(=O)/C=C/c1cccc(Cl)c1)NCc1cccs1 | inactive | 
16 | COc1cc2nc(CN(C)Cc3ccc(F)cc3)[nH]c(=O)c2cc1OC | inactive | 
17 | CCN(CC(=O)Nc1cc(Cl)ccc1C)C(=O)CN1C(=O)NC2(CCCC2)C1=O | inactive | 
18 | CCN(CC)c1ccc(/C=C/c2c(C)cnc3ccc(C)cc23)cc1 | 11.2 µM (active) | 
19 | CCN(CC)S(=O)(=O)c1ccc(Cl)c(NC(=O)c2ccncc2)c1 | inactive | 
20 | COC(=O)CNC(=O)c1ccccc1F | inactive | 
21 | Cc1ccccc1N1C(=O)C2ON(c3ccccc3)C(c3ccncc3)C2C1=O (stereo not drawn) | inactive | 
22 | COC(=O)C[C@@H]1C=C[C@@H](NS(=O)(=O)c2cccc(OC)c2)[C@@H](CO)O1 | inactive | 
23 | COc1ccc(-c2ccc3[nH]c4c(c3c2)CCN2C[C@H]3[C@H](C)ON(C)[C@H]3C[C@@H]42)cc1 | 20.6 µM (active) | 
24 | COc1ccc(/C=C(/CC(=O)Nc2ccc(C)cc2)c2nc3ccccc3s2)cc1 | inactive | 
25 | O=C(c1cccs1)n1nc(NCc2ccccc2)nc1NCc1ccccc1 | inactive | 

Row | Compound | Potency | activity change, negative = growth inhibition
26 | O=C(c1cccc(Br)c1)N1CCN(Cc2cc(=O)n3nc(-c4ccccc4)sc3n2)CC1 | inactive | 
27 | O=C(NCC1CCCO1)/C(=C/c1ccc(Cl)cc1)NC(=O)c1ccccc1 (stereo not drawn) | inactive | 
28 | O=C(Nc1cccnc1Cl)c1cc(-c2cccc(Cl)c2)on1 | inactive | 
29 | Nc1nc(SCC(=O)Nc2cc(C(F)(F)F)ccc2Cl)[nH]c(=O)c1NC(=O)c1ccco1 | inactive | 
30 | CC(=O)OC1CCC2(O)CC1(C)CCC1C2CC1(C)C (stereo not drawn) | inactive | 
31 | O=C(Nc1ccccc1)N1CCN(Cc2ccccc2)CC1 | inactive | 
32 | CCOc1ccc(-c2nnn(CC(=O)N3CCN(c4ccc(OC)cc4)CC3)n2)cc1OCC | inactive | 
33 | N#CC1(C#N)C(C(=O)C23CC4CC(CC(C4)C2)C3)C12CCOCC2 (stereo not drawn) | inactive | 
34 | CC1CC1C(=O)OCC(=O)c1c(N)n(C)c(=O)n(C)c1=O (stereo not drawn) | inactive | 
35 | COCCN1Cc2cccc(C(=O)Nc3ccccc3OC)c2C1=O | inactive | 
36 | CCOCc1nnc(NC(=O)CCS(=O)(=O)Cc2ccccc2)s1 | 9.2 µM (active) | 
37 | CC(C)(C)NC(=O)NCc1ccco1 | inactive | 
38 | O=C(c1ccc2c(c1)OCO2)N1CCN(C(=O)c2ccco2)CC1 | inactive | 
39 | CCOc1[nH]n(-c2ccc(Cl)cc2)c(=O)c1C=Nc1ccc(O)cc1 | 5.8 µM (active) | 
40 | COc1ccc(C2CC(=O)Oc3ccc(C(C)(C)C)cc32)cc1 (stereo not drawn) | inactive | 
41 | CCOC(=O)c1cnc(Nc2nc3ccccc3o2)nc1CSC(=S)N1CCCCC1 | 0.146 µM (active) | 
42 | CCOc1ccc(-n2c(O)c(/C=N/Nc3nc(C)cc(C)n3)c3ccccc3c2=O)cc1 | 2.59 µM (active) | 
43 | CCOc1cc(/C=N/NC(=O)CN2CCCCC2)ccc1O | inactive | 
44 | Cc1[nH]n(-c2ccccc2)c(=O)c1CCOC(=O)c1ccc(C(F)(F)F)cc1 | inactive | 
45 | CO[C@H]1O[C@@H]2O[C@@]3(C)CC[C@@H]4[C@@H](C)CC[C@@H]([C@H]1C)[C@@]24OO3 | 0.631 µM (active) | 
46 | COc1ccc(C2Nc3ccc(NC(=O)COC(C)=O)cc3C(=O)N2Cc2ccccc2)cc1COc1ccc(NC(C)=O)cc1 (stereo not drawn) | 17.8 µM (active) | 
47 | O=C(c1ccc2c(c1)N(Cc1ccccc1)C(=O)c1ccccc1S2(=O)=O)N1CCC(Cc2ccccc2)CC1 | 8.2 µM (active) | 
48 | CC1=NNC(=O)C1Cc1c(Cl)cccc1Cl (stereo not drawn) | inactive | 
49 | O=C(Nc1nc(-c2ccc(-c3ccccc3)cc2)cs1)c1cnccn1 | inactive | 
50 | CCc1nc2c(=O)[nH]cnc2o1 | inactive | 

Row | Compound | Potency | activity change, negative = growth inhibition
51 | CCN(CC)C(=O)Cn1cc(S(=O)(=O)CC(=O)NCc2ccc3c(c2)OCO3)c2ccccc21 | inactive | 
52 | O=C(OCC(=O)N1CCCCCC1)c1cnc(Cl)c(Cl)c1 | inactive | 
53 | Cc1ccc(C)c(S(=O)(=O)Nc2cc(C)on2)c1 | inactive | 
54 | CC(C)C(=O)NC(NC(=S)NC1CCS(=O)(=O)C1)C(Cl)(Cl)Cl (stereo not drawn) | inactive | 
55 | OCC1(Cc2ccccc2C(F)(F)F)CCN(Cc2ccncc2)CC1 | inactive | 
56 | Cc1ccc(-c2nnn(CC(=O)N(Cc3ccco3)C(C(=O)NC(C)(C)C)c3ccncc3)n2)o1 (stereo not drawn) | inactive | 
57 | CCOCCn1c(C(C)C)nc2ccccc21 | inactive | 
58 | CCOc1ccc(NC(=O)C2CCCN(C(=O)Nc3ccccc3)C2)cc1 (stereo not drawn) | inactive | 
59 | Cc1cccc([C@@H]2[C@@H]3C(=O)N(Cc4ccccc4)C(=O)[C@@H]3[C@]3(Cc4ccc(Cl)cc4)C(=O)N(c4cccc(Cl)c4)C(=O)N23)c1 | inactive | 
60 | COc1ccc(CC(=O)OC(C)C(=O)Nc2ccc(S(N)(=O)=O)cc2)cc1 (stereo not drawn) | inactive | 
61 | COC(=O)CN1C(C)=Nc2ccc(Br)cc2C1c1ccccc1 (stereo not drawn) | inactive | 
62 | CC1=C(C(=O)N2CCOCC2)CC(CC(=O)NCCN2CCOCC2)C(=O)N1CCC1=CCCCC1 (stereo not drawn) | inactive | 
63 | Cc1c(CCC(=O)N[C@@H](CC(C)C)C(=O)O)c(=O)oc2c(C)c3oc4c(c3cc12)CCCC4 | inactive | 
64 | CNC[C@H](CC1CCCCC1)NC[C@H](NCCC1CCCC1)[C@H](C)O | 16.4 µM (active) | 
65 | CCSc1ncc(Cl)c(C(=O)Nc2cc(C)ccc2C)n1 | inactive | 
66 | COC(=O)C1=C(C(=O)OC)C2(OC1c1ccc(Br)cc1)C(=O)c1ccccc1C2=O (stereo not drawn) | inactive | 
67 | COc1ccccc1NC(=O)N1CCCC1C(=O)NCc1cccs1 (stereo not drawn) | inactive | 
68 | CCN(CC)S(=O)(=O)c1ccc2[nH]c(=O)cc(C(=O)N(C)C3CCS(=O)(=O)C3)c2c1 (stereo not drawn) | inactive | 
69 | COc1ccc(COC(=O)NC(C(=O)O)c2ccccc2)cc1 (stereo not drawn) | inactive | 
70 | CCn1c2ccccc2c2nnc(SCC(=O)O)nc21 | inactive | 
71 | O=C(CCc1nnc2ccc(NCCCN3CCCC3=O)nn12)NCc1ccccc1Cl | inactive | 
72 | Cc1ccc(O/C=C2\OC(=O)c3ccccc32)cc1 | inactive | 
73 | CC(/C=C/C1(O)C(C)CC(=O)CC1(C)C)OC1OC(CO)C(O)C(O)C1O (stereo not drawn) | inactive | 
74 | COC(=O)[C@@H]1CC(O)CN1C(=O)C12CC3CC(CC(C3)C1)C2 (stereo partly drawn) | inactive | 
75 | O=C(Nc1cc(C(F)(F)F)ccc1Cl)c1nc2ccccc2nc1N1CCCCC1 | inactive | 

Row | Compound | Potency | activity change, negative = growth inhibition
76 | COc1cccc(OC)c1C(=O)NC(=S)NCc1ccco1 | inactive | 
77 | CCOc1ccc(NC(=O)CCC(=O)N/N=C/c2ccc([N+](=O)[O-])s2)cc1 | 10.3 µM (active) | 
78 | O=C(CCc1nc2ccccc2c(=O)[nH]1)OCC(=O)c1cccc(Cl)c1 | inactive | 
79 | CCN(CC(=O)Nc1ccc(OC)cc1)C(=O)c1ccc(=O)n(Cc2ccccc2)n1 | inactive | 
80 | O=C1CC(Sc2ncn[nH]2)C(=O)N1c1ccccc1 (stereo not drawn) | 8.2 µM (active) | 
81 | CCOC(=O)CSc1nc2c(c(=O)n(Cc3ccccc3Cl)c(=O)n2C)n1C | inactive | 
82 | Cc1cccc(NC(=O)c2nc(S(=O)(=O)Cc3ccccc3)ncc2Cl)c1 | 0.92 µM (active) | 
83 | CCS(=O)(=O)N1CCN(C(=O)c2cccs2)CC1 | inactive | 
84 | CCCC(=O)NC(C)C(c1cccs1)N1CCN(c2ccccc2)CC1 (stereo not drawn) | inactive | 
85 | Cc1ccc(OCCNC(=O)CNC(=O)c2ccc(C)c(C)c2)cc1 | inactive | 
86 | CC(NS(=O)(=O)c1ccc(Br)cc1)C(=O)NCC1CCCO1 (stereo not drawn) | inactive | 
87 | Fc1ccccc1C(c1nnnn1Cc1ccc2c(c1)OCO2)N1CCN(Cc2ccccc2)CC1 (stereo not drawn) | 14.6 µM (active) | 
88 | CC1=CC2=NC(=O)/C(=C/c3coc4ccccc4c3=O)C(=N)N2O1 | inactive | 
89 | COc1ccc2c(c1)C(C)=CC(C)(C)N2C(=O)CNCc1ccc2c(c1)OCO2 | 20.6 µM (active) | 
90 | COc1cc(NC(=O)CCNC(=O)Cn2ccc3ccccc3c2=O)cc(OC)c1OC | inactive | 
91 | CCNC(=O)N1CCNC(=O)C1CC(=O)Nc1ccc(C(=O)OCC)cc1 (stereo not drawn) | inactive | 
92 | Cc1cccc(C)c1NC(=O)CS(=O)CC(=O)N1CCN(c2ccccc2)CC1 (stereo not drawn) | inactive | 
93 | CCOc1ccc(Cn2nnc(C(=O)NCc3ccccc3)c2N)cc1 | inactive | 
94 | Cc1nc2ccc(S(=O)(=O)NC(C(=O)NCc3ccccc3Cl)C(C)C)cc2s1 (stereo not drawn) | inactive | 
95 | Cc1cc(-c2ccnc(-n3ncc(C(=O)NC(C)(C)CO)c3C3CC3)n2)c(C)s1 |  | 3.64% [at 9.04 µM]
96 | COc1ccccc1CNC(=O)CCCCn1c(=O)c2ccccc2n(CC(=O)Nc2cc(Cl)ccc2C)c1=O | 18.4 µM (active) | 
97 | CCOC(=O)[C@H]1[C@H]2COc3ccccc3[C@@H]2N2C(=O)CN(Cc3ccccc3)C(=O)[C@@]12C | inactive | 
98 | N#CCCN(C(=O)COC(=O)c1ccc2c(c1)OCCO2)c1ccccc1 | inactive | 
